# Assay results from PubChem BioAssay (EPA / NIEHS).
# Activity calls are given as the source filed them. How the source made its calls: active means hit-call score of the fitted dose curve at least 0.9, where 1 is the maximum; inactive means score below 0.9.
# Columns and labels:
# Details in all cases: mRNA level, 48 h; actives raise or lower the signal
# [1] = read-out: Cyclin D2 (CCND2), CCND2 (gene 894); assay: LTEA_HepaRG_CCND2: Life Technologies and Expression Analysis (LTEA) Assay for Cyclin D2 (CCND2) using HepaRG (AID 2283449);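 further: CCND2 transcript measured by TaqMan qRT-PCR and normalised to three housekeeping genes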
# Method in brief: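 Chemicals in 0.5% DMSO, eight half-log concentrations from 100 uM top, were applied in duplicate for 48 h to human HepaRG cells in serum-free induction medium. CCND2 mRNA by TaqMan qRT-PCR, normalised to ACTB/GAPDH/POLR2A; bidirectional fit versus DMSO.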
# [2] = read-out: Cyclin Dependent Kinase Inhibitor 1A (CDKN1A), CDKN1A (gene 1026); assay: LTEA_HepaRG_CDKN1A: Life Technologies and Expression Analysis (LTEA) Assay for Cyclin Dependent Kinase Inhibitor 1A (CDKN1A) using HepaRG (AID 2283450)
# Method in brief: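 HepaRG, 48 h dosing, 8-pt half-log series from 100 uM top, 0.5% DMSO vehicle, duplicates. Readout: TaqMan qRT-PCR of CDKN1A transcript, housekeeping-normalized (ACTB, GAPDH, POLR2A). Up/down curve fit relative to DMSO.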
# [3] = read-out: Cyclin D1 (CCND1), CCND1 (gene 595); assay: LTEA_HepaRG_CCND1: Life Technologies and Expression Analysis (LTEA) Assay for Cyclin D1 (CCND1) using HepaRG (AID 2283451);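 on AC50: TaqMan qRT-PCR transcript level normalised to ACTB GAPDH and POLR2A housekeeping genes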
# Method in brief: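 qRT-PCR (Fluidigm 96.96 array) read-out of transcript level, housekeeping-normalized (ACTB/GAPDH/POLR2A). HepaRG cells, 48 h chemical exposure, 8-point half-log series from 100 uM, 0.5% DMSO vehicle; gain or loss relative to DMSO baseline.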
# [4] = read-out: catalase (CAT), CAT (gene 847); assay: LTEA_HepaRG_CAT: Life Technologies and Expression Analysis (LTEA) Assay for catalase (CAT) using HepaRG (AID 2283452)
# Method in brief: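 HepaRG cells in serum-free induction medium, 0.5% DMSO vehicle, exposed 48 h in duplicate over 8 half-log concentrations from 100 uM. CAT mRNA measured by qRT-PCR, normalized to ACTB, GAPDH, POLR2A; bidirectional fit versus DMSO.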
# [5] = read-out: flavin-containing dimethylaniline monooxygenases 3 (FMO3), FMO3 (gene 2328); assay: LTEA_HepaRG_FMO3: Life Technologies and Expression Analysis (LTEA) Assay for flavin-containing dimethylaniline monooxygenases 3 (FMO3) using HepaRG (AID 2283453)
# Method in brief: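 Differentiated HepaRG cells in serum-free induction medium, exposed 48 h in duplicate to 8 half-log concentrations up to 100 uM in 0.5% DMSO. FMO3 mRNA by qRT-PCR, normalized to ACTB, GAPDH, POLR2A; bidirectional fit vs DMSO.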
# [6] = read-out: Cytochrome P450 (CYP1A1), CYP1A1 (gene 1543); assay: LTEA_HepaRG_CYP1A1: Life Technologies and Expression Analysis (LTEA) Assay for Cytochrome P450 (CYP1A1) using HepaRG (AID 2283454)
# Method in brief: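 qRT-PCR read-out: CYP1A1 transcript normalized to three housekeeping genes, fitted bidirectionally against 0.5% DMSO vehicle baseline. Human HepaRG cells, 48 h chemical exposure, 8-point half-log series topping at 100 uM.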
# [7] = read-out: CFLAR gene, CFLAR (gene 8837); assay: LTEA_HepaRG_CFLAR: Life Technologies and Expression Analysis (LTEA) Assay for CFLAR gene using HepaRG (AID 2283455)
# Method in brief: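 Differentiated HepaRG cells in serum-free induction medium were exposed 48 h in duplicate to eight half-log concentrations up to 100 uM in 0.5% DMSO; mRNA measured by TaqMan qRT-PCR, normalized to ACTB, GAPDH, POLR2A; bidirectional fitting versus DMSO.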
# [8] = read-out: Forkhead box O1 (FOXO1), FOXO1 (gene 2308); assay: LTEA_HepaRG_FOXO1: Life Technologies and Expression Analysis (LTEA) Assay for Forkhead box O1 (FOXO1) using HepaRG (AID 2283456)
# Method in brief: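 Differentiated HepaRG cells, in serum-free induction medium with 0.5% DMSO, exposed 48 h in duplicate to 8-point half-log series from 100 uM. FOXO1 mRNA measured by TaqMan qRT-PCR, normalized to ACTB, GAPDH, POLR2A; bidirectional fit versus DMSO.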
# [9] = read-out: growth arrest and DNA damage 45 (GADD45A), GADD45A (gene 1647); assay: LTEA_HepaRG_GADD45A: Life Technologies and Expression Analysis (LTEA) Assay for growth arrest and DNA damage 45 (GADD45A) using HepaRG (AID 2283458)
# Method in brief: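 Cells plated and cultured 48 h, switched to serum-free induction medium, then dosed for 48 h (100 uM top, half-log dilutions, 0.5% DMSO). RNA was isolated and transcript measured by Fluidigm qRT-PCR.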
# [10] = read-out: Forkhead box O3 (FOXO3), FOXO3 (gene 2309); assay: LTEA_HepaRG_FOXO3: Life Technologies and Expression Analysis (LTEA) Assay for Forkhead box O3 (FOXO3) using HepaRG (AID 2283459)
# Method in brief: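 Differentiated human HepaRG cells, 48 h post-plating, exposed in duplicate for 48 h in serum-free induction medium; 8-point half-log series from 100 uM in 0.5% DMSO. FOXO3 mRNA by TaqMan qRT-PCR, normalized to ACTB/GAPDH/POLR2A; bidirectional fit versus DMSO.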
# [11] = read-out: ABC Transporter (ABCB1), ABCB1 (gene 5243); assay: LTEA_HepaRG_ABCB1: Life Technologies and Expression Analysis (LTEA) Assay for ABC Transporter (ABCB1) using HepaRG (AID 2283460)
# Method in brief: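 HepaRG cells exposed in duplicate for 48 h in serum-free induction medium to eight half-log concentrations up to 100 uM in 0.5% DMSO. ABCB1 mRNA quantified by qRT-PCR, normalised to ACTB, GAPDH and POLR2A; fitted bidirectionally versus DMSO.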
# [12] = read-out: growth arrest and DNA damage 45 (GADD45B), GADD45B (gene 4616); assay: LTEA_HepaRG_GADD45B: Life Technologies and Expression Analysis (LTEA) Assay for growth arrest and DNA damage 45 (GADD45B) using HepaRG (AID 2283461)
# Method in brief: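 qRT-PCR read-out (Fluidigm TaqMan, housekeeping-normalized) of mRNA change in human HepaRG cells after 48 h chemical exposure; 8-point curve, top 100 uM, half-log steps, 0.5% DMSO vehicle; gain or loss fitted relative to DMSO baseline.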
# [13] = read-out: ABC Transporter (ABCC3), ABCC3 (gene 8714); assay: LTEA_HepaRG_ABCC3: Life Technologies and Expression Analysis (LTEA) Assay for ABC Transporter (ABCC3) using HepaRG (AID 2283462)
# Method in brief: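 qRT-PCR read-out of ABCC3 transcript, normalized to three housekeeping genes (ACTB, GAPDH, POLR2A), after 48 h chemical exposure of human HepaRG cells. Eight half-log concentrations, highest 100 uM, in 0.5% DMSO; gain or loss fitted relative to DMSO baseline.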
# [14] = read-out: ABC Transporter (ABCB11), ABCB11 (gene 8647); assay: LTEA_HepaRG_ABCB11: Life Technologies and Expression Analysis (LTEA) Assay for ABC Transporter (ABCB11) using HepaRG (AID 2283463)
# Method in brief: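 Differentiated human HepaRG cells in serum-free induction medium, dosed in duplicate for 48 h. Eight-point half-log series from 100 uM in 0.5% DMSO; ABCB11 mRNA by qRT-PCR, normalized to ACTB, GAPDH, POLR2A, fitted bidirectionally versus DMSO.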
# [15] = read-out: ABC Transporter (ABCC2), ABCC2 (gene 1244); assay: LTEA_HepaRG_ABCC2: Life Technologies and Expression Analysis (LTEA) Assay for ABC Transporter (ABCC2) using HepaRG (AID 2283464)
# Method in brief: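 qRT-PCR (TaqMan, Fluidigm array) read-out of ABCC2 mRNA, normalized to three housekeeping genes. Differentiated HepaRG cells were treated 48 h in serum-free induction medium with 8-point half-log series from 100 uM in 0.5% DMSO; curves fitted bidirectionally relative to DMSO.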
# [16] = read-out: Broad substrate specificity ATP-binding cassette transporter ABCG2 (Homo sapiens) (UniProt Q9UNQ0); assay: LTEA_HepaRG_ABCG2: Life Technologies and Expression Analysis (LTEA) Assay for ABC Transporter (ABCG2) using HepaRG (AID 2283465)
# Method in brief: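 Differentiated HepaRG cells were exposed for 48 h in serum-free induction medium to 8 half-log concentrations, top 100 uM, in 0.5% DMSO. ABCG2 mRNA was measured by qRT-PCR, normalized to ACTB, GAPDH and POLR2A, with bidirectional fitting versus DMSO.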
# [17] = read-out: ATP-citrate lyase (ACLY), ACLY (gene 47); assay: LTEA_HepaRG_ACLY: Life Technologies and Expression Analysis (LTEA) Assay for ATP-citrate lyase (ACLY) using HepaRG (AID 2283466)
# Method in brief: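 Differentiated HepaRG cells exposed 48 h in serum-free induction medium to eight half-log concentrations up to 100 uM in 0.5% DMSO, duplicates. Transcript measured by Fluidigm TaqMan qRT-PCR, normalized to ACTB, GAPDH, POLR2A; bidirectional fit versus DMSO.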
# [18] = read-out: Peroxisomal acyl-coenzyme A oxidase 1 (ACOX1) gene, ACOX1 (gene 51); assay: LTEA_HepaRG_ACOX1: Life Technologies and Expression Analysis (LTEA) Assay for Peroxisomal acyl-coenzyme A oxidase 1 (ACOX1) gene using HepaRG (AID 2283467)
# Method in brief: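 HepaRG cells, plated 48 h then switched to serum-free induction medium, were exposed in duplicate for 48 h to 8-point half-log concentrations up to 100 uM in 0.5% DMSO. ACOX1 mRNA was measured by qRT-PCR, normalized to ACTB/GAPDH/POLR2A, and fitted bidirectionally versus DMSO.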
# [19] = read-out: Alkaline Phosphatase, Placental (ALPP) gene, ALPP (gene 250); assay: LTEA_HepaRG_ALPP: Life Technologies and Expression Analysis (LTEA) Assay for Alkaline Phosphatase, Placental (ALPP) gene using HepaRG (AID 2283468)
# Method in brief: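 qRT-PCR readout of ALPP mRNA (Fluidigm TaqMan), normalized to ACTB/GAPDH/POLR2A, after 48 h chemical exposure of HepaRG cells; 8-point half-log series, top 100 uM, 0.5% DMSO vehicle. Bidirectional curve fit versus DMSO baseline.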
# Broad substrate specificity ATP-binding cassette transporter ABCG2 (Homo sapiens), sequence (Q9UNQ0 whole entry, looked up): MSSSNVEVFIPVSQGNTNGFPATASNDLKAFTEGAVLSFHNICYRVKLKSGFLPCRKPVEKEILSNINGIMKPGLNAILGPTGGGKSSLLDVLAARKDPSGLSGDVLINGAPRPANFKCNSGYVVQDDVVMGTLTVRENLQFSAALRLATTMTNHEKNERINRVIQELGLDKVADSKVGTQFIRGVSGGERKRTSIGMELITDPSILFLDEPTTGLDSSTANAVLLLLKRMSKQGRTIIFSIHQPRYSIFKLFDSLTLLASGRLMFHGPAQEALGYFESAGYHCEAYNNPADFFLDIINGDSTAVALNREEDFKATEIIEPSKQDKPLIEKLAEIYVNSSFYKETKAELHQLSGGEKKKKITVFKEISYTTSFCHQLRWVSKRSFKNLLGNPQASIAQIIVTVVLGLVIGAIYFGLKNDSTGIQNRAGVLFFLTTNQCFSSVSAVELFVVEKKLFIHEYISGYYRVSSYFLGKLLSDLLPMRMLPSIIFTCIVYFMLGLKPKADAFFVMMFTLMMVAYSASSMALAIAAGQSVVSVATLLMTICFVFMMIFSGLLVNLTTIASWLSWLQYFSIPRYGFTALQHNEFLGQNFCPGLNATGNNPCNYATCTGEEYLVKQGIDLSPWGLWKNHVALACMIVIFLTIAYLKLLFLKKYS
smiles,measurement,setting,value
Cc1ccc(C)c(C)c1,outcome,[1],inactive
same,outcome,[2],inactive
same,outcome,[3],inactive
same,outcome,[4],inactive
same,outcome,[5],inactive
same,outcome,[6],inactive
same,outcome,[7],inactive
same,outcome,[8],inactive
same,outcome,[9],inactive
same,outcome,[10],inactive
same,outcome,[11],inactive
same,outcome,[12],inactive
same,outcome,[13],inactive
same,outcome,[14],inactive
same,outcome,[15],inactive
same,outcome,[16],inactive
same,outcome,[17],inactive
same,outcome,[18],inactive
same,outcome,[19],inactive
CCCCCC(=O)O,outcome,[1],inactive
same,outcome,[2],inactive
same,outcome,[3],inactive
same,outcome,[4],inactive
same,outcome,[5],inactive
same,AC50,[6],70 µM (active)
same,outcome,[7],inactive
same,outcome,[8],inactive
same,outcome,[9],inactive
same,outcome,[10],inactive
same,outcome,[11],inactive
same,outcome,[12],inactive
same,outcome,[13],inactive
same,outcome,[14],inactive
same,outcome,[15],inactive
same,outcome,[16],inactive
same,outcome,[17],inactive
same,outcome,[18],inactive
same,outcome,[19],inactive
O=C(N[C@@H](Cc1ccccc1)[C@@H](O)C(=O)N1C[C@@H](O)[C@@H](O)C1)c1cc2cc(Cl)ccc2[nH]1,outcome,[1],inactive
same,AC50,[2],63.1 µM (active)
same,outcome,[3],inactive
same,outcome,[4],inactive
same,outcome,[5],inactive
same,AC50,[6],50 µM (active)
same,outcome,[7],inactive
same,outcome,[8],inactive
same,outcome,[9],inactive
same,outcome,[10],inactive
same,AC50,[11],9.92 µM (active)
same,outcome,[12],inactive
same,outcome,[13],inactive
same,outcome,[14],inactive
same,outcome,[15],inactive
same,AC50,[16],50 µM (active)
same,AC50,[17],50 µM (active)
same,outcome,[18],inactive
same,outcome,[19],inactive
Cc1nc(C)nc(N2C[C@@H](C)N(c3ccnc([C@@H](C)O)n3)[C@@H](C)C2)n1,outcome,[1],inactive
same,outcome,[2],inactive
same,outcome,[3],inactive
same,outcome,[4],inactive
same,outcome,[5],inactive
same,outcome,[6],inactive
same,outcome,[7],inactive
same,outcome,[8],inactive
same,outcome,[9],inactive
same,outcome,[10],inactive
same,outcome,[11],inactive
same,outcome,[12],inactive
same,outcome,[13],inactive
same,outcome,[14],inactive
same,outcome,[15],inactive
same,outcome,[16],inactive
same,outcome,[17],inactive
same,outcome,[18],inactive
same,outcome,[19],inactive
CCCCC(CC)COC(=O)CC(C(=O)OCC(CC)CCCC)S(=O)(=O)O (centres undefined),outcome,[1],inactive
same,outcome,[2],inactive
same,AC50,[3],85.3 µM (active)
same,AC50,[4],86.6 µM (active)
same,AC50,[5],77.4 µM (active)
same,AC50,[6],10.3 µM (active)
same,AC50,[7],81.7 µM (active)
same,AC50,[8],80.8 µM (active)
same,AC50,[9],93.9 µM (active)
same,AC50,[10],79.8 µM (active)
same,AC50,[11],89.9 µM (active)
same,AC50,[12],82.2 µM (active)
same,outcome,[13],inactive
same,outcome,[14],inactive
same,AC50,[15],89.2 µM (active)
same,outcome,[16],inactive
same,AC50,[17],90.7 µM (active)
same,AC50,[18],79.9 µM (active)
same,outcome,[19],inactive
CNCc1cc(F)ccc1Oc1ccc(Cl)c(Cl)c1,outcome,[1],inactive
same,AC50,[2],20.5 µM (active)
same,outcome,[3],inactive
same,AC50,[4],82.8 µM (active)
same,AC50,[5],93.3 µM (active)
same,outcome,[6],inactive
same,AC50,[7],12.1 µM (active)
same,outcome,[8],inactive
same,outcome,[9],inactive
same,outcome,[10],inactive
same,outcome,[11],inactive
same,AC50,[12],91.3 µM (active)
same,outcome,[13],inactive
same,outcome,[14],inactive
same,AC50,[15],75.6 µM (active)
same,outcome,[16],inactive
same,outcome,[17],inactive
same,AC50,[18],74.2 µM (active)
same,AC50,[19],81.8 µM (active)
